Measurements reported in PubChem BioAssay AID1851 (National Center for Advancing Translational Sciences (NCATS), 2009).
Among all 16,000 compounds or so, about 5,100 (32%) were called active. Not shown: some 25% with an inconclusive outcome. Calls follow the shape of the dose curve; as a rule, active = well fitted curve in the direction sought with a large enough effect; inconclusive = small, poorly fitted or top-dose-only effect, or effect the other way; inactive = no such curve, though single readings can be large or run the other way. The list shows a part of the results.

Target: Cytochrome P450 3A4 (Homo sapiens) (UniProt P08684)
Sequence (P08684 whole entry, looked up): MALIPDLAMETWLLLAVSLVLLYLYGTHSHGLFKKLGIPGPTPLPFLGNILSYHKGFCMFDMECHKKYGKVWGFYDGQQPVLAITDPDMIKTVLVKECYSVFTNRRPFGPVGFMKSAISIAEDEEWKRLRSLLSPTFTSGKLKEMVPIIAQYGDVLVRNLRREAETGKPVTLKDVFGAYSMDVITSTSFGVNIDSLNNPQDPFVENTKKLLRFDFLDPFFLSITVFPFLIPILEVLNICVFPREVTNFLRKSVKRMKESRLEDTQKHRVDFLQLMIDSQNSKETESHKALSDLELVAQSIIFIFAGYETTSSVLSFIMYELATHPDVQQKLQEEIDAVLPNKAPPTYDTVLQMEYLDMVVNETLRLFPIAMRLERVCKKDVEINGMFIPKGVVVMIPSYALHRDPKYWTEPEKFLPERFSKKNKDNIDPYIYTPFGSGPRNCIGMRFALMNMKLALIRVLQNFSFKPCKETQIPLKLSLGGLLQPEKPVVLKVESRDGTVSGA
Test: Cytochrome panel assay with activity outcomes
Conditions: recombinant CYP, pro-luciferin dealkylation, luminescence, p450-cyp3a4; series mostly up to 57.1 µM
% is scaled to controls: 0 for no effect and ±100 for the full control effect.

Compound | activity, negative = inhibition | AC50
CN1CCCC1CCNC1C2CC3CC(C2)CC1C3 (configuration not stated) | -0.75% [at 2.29 µM] (inactive) | –
CS(=O)(=O)Nc1cccc(-c2ccc3ncnc(NCc4cccs4)c3c2)c1 | – | 3.16 µM (active)
CCN(CC)CCNC(=O)c1cc(Cl)c(N)cc1OC | – | inactive
COc1ccccc1N/C(=N/S(=O)(=O)c1ccc(C)cc1)c1ccc(Cl)cc1 | – | 2.24 µM (active)
Cc1ncc([N+](=O)[O-])n1CCO | -4.85% [at 25.6 µM] (inactive) | –
Cc1ccc2c(c1)N(CCC(=O)NCc1ccc3c(c1)OCO3)C(=O)CO2 | – | 0.112 µM (active)
C1CCN(CC[C@@H]2CCCCN2)CC1 | -2.6% [at 11.4 µM] (inactive) | –
Cc1ccc2nc(-c3ccccc3)cc(C(=O)NCCCn3ccnc3)c2c1 | – | 0.562 µM (active)
Clc1ccc2c(c1)C=Nc1c(NCc3ccccc3)ncnc1O2 | – | inactive
O=C(NC1CCCCC1)C(c1ccccc1)N1CCOCC1 (configuration not stated) | – | 11.2 µM (active)
Cc1c(Cl)cccc1NC(=O)c1ccc(-n2ccnc2)nc1 | – | 0.0398 µM (active)
O=C(CCc1ccc(S(=O)(=O)NC2CCCCC2)cc1)N(Cc1ccccc1)Cc1ccccc1 | – | 3.16 µM (active)
O=[N+]([O-])c1ccccc1N=Nc1c(O)[nH]c2ccc(S(=O)(=O)O)cc12 | -6.01% [at 11.4 µM] (inactive) | –
N#Cc1cccc(-c2ccc3ncnc(N4CCNCC4)c3c2)c1 | – | 20 µM (active)
Cc1ccc(C2=Nc3ccccc3S[C@@H](c3cccc([N+](=O)[O-])c3)C2)cc1 | – | 3.98 µM (active)
CCc1ccccc1N1C(=O)c2cccc3c(N4CCOCC4)c([N+](=O)[O-])cc(c23)C1=O | – | inactive
CNC(=O)/C(C#N)=c1\s/c(=C/C(=O)OC)c(=O)n1-c1ccccc1 | – | inactive
Cc1nnc(NS(=O)(=O)c2ccc(N)cc2)s1 | – | inactive
CC(C)OC(=O)/C(=C\c1ccc2c(c1)c1ccccc1n2C)NC(=O)c1ccccc1 | – | 1.12 µM (active)
COc1cc(C(=O)Nc2ccc(-c3nnc(-c4ccco4)o3)cc2)cc(OC)c1OC | – | 7.08 µM (active)
NC(Cc1ccccc1)=NCC(=O)O | -0.223% [at 11.4 µM] (inactive) | –
O=S(=O)(c1ccccc1)N1CCC[C@@]2(CCN(C(c3ccccc3)c3ccccc3)C2)C1 | – | 3.16 µM (active)
CN(C)CCCNc1ncnc2nc[nH]c12 | -8.34% [at 11.4 µM] (inactive) | –
O=C(CN1C(=O)c2ccccc2C1=O)NC1(C(=O)O)CCCC1 | -10.2% [at 11.4 µM] (inactive) | –
O=c1c(C=Nc2ccc(Oc3ccccc3)cc2)c[nH]n1-c1cccc(Cl)n1 | – | inactive

Compound | activity, negative = inhibition | AC50
COC(=O)Nc1nc2ccc(C(=O)c3cccs3)cc2[nH]1 | – | inactive
COc1ccc(CCNC(=O)CCN2C(=O)C(C)Oc3ccc(C)cc32)cc1OC (configuration not stated) | – | 1.78 µM (active)
C=C1C(=O)C=C2CN(C(=O)c3ccccc3)[C@@](Cc3ccc(OC)cc3)(C(=O)OC)[C@@H]12 | – | 1.58 µM (active)
O=C(Nc1ccccc1N1CCN(C(=O)c2ccc(Cl)cc2)CC1)c1cc(Br)ccc1Cl | – | 3.98 µM (active)
COCCNc1ncnc2ccc(-c3ccc(C(=O)N(C)C)cc3)cc12 | – | 15.8 µM (active)
COc1ccc(S(=O)(=O)N(CC(=O)NCC2CCCO2)c2ccc(F)cc2)cc1OC (configuration not stated) | – | 8.91 µM (active)
CCN(CC)C(=O)N1CCN(C)CC1 | -0.999% [at 25.6 µM] (inactive) | –
Cc1ccc(-n2c(N)c(C(=O)NCc3ccco3)sc2=S)cc1 | – | 25.1 µM (active)
O=C(Nc1nn[nH]n1)c1nc(-c2ccccc2)cc(=O)[nH]1 | -3.85% [at 11.4 µM] (inactive) | –
CCOC(=O)c1nnn(-c2nc(OC)nc(N3CCCCC3)n2)c1-c1ccccc1 | – | 15.8 µM (active)
CC(=O)c1sc(N)c(C(=O)OC(C)C)c1C | – | inactive
COc1ccc2[nH]cc(CCNc3ccnc(-c4ccccc4C)n3)c2c1 | – | 3.16 µM (active)
CCOc1ccc(CN(C(=O)c2oc3ccccc3c2C)C2CCS(=O)(=O)C2)cc1 (configuration not stated) | – | 12.6 µM (active)
COc1ccc(CNc2ncnc3ccc(-c4ccc(N(C)C)cc4)cc23)c(OC)c1 | – | 3.98 µM (active)
Cc1c(NC(=O)Nc2c(Cl)cccc2Cl)c(=O)n(-c2ccccc2)n1C | 4.74% [at 11.4 µM] (inactive) | –
COc1ccc2[nH]cc(CCNc3ccnc(-c4ccccc4Cl)n3)c2c1 | – | 2 µM (active)
CCCCCCCCCCCC1=C(O)C(=O)C=C(O)C1=O | – | inactive
C/C(=N\NC(=O)c1ccc(Cl)cc1)c1cccc(NC(=O)C(C)C)c1 | – | 15.8 µM (active)
Cc1ccc(-[n+]2cc(=O)o[nH]2)cc1 | -10.5% [at 11.4 µM] (inactive) | –
COc1ccc(NC(=O)C2(c3ccc(NC(=O)c4ccc(C)cc4)cc3)CCCC2)cc1 | – | inactive
Cc1nc2ccccn2c1/C(O)=C1\C(=O)C(=O)N(CCN2CCOCC2)C1c1cccnc1 (configuration not stated) | – | inactive
COc1ccc(NC(=O)N2CC3(CCN(S(C)(=O)=O)CC3)C2)cc1 | – | inactive
COc1cc(/C=C/C(=O)Nc2cc(C(F)(F)F)ccc2Cl)cc(OC)c1OC | -14.2% [at 11.4 µM] (inactive) | –
COc1ccc(C2C(=O)N(C3CCCCCC3)CC(=O)N2Cc2ccccc2)cc1OC (configuration not stated) | – | 4.47 µM (active)
COc1ccc(C(=O)COC(=O)c2ccc(NC(=O)c3ccccc3)cc2)cc1 | – | inactive

Compound | activity, negative = inhibition | AC50
O=C1c2cccnc2C(=O)N1Cc1ccc(F)cc1 | – | inactive
O=C(c1ccncc1)N1CCC[C@@]2(CCN(c3ccccc3)C2)C1 | – | 3.16 µM (active)
O=C(Nc1nc2ccccc2n1Cc1ccccc1)c1ccc(COc2ccccc2[N+](=O)[O-])o1 | – | 4.47 µM (active)
CC(=O)c1ccc(-n2nnnc2SCC(=O)Nc2cccc(NC(=O)c3ccco3)c2)cc1 | – | 3.98 µM (active)
CCOc1ccc(CCNC(=O)C2CC(=O)N(C3CCCC3)C2)cc1OCC (configuration not stated) | – | 14.1 µM (active)
O=C(Nc1ccccc1)N1CCSc2cc(Cl)ccc21 | – | inactive
N=c1n(CCN2CCOCC2)c2ccccc2n1CC(=O)c1ccc(Cl)c(Cl)c1 | 11.5% [at 2.29 µM] (inactive) | –
Cn1c(=O)c2[nH]c(-c3ccccc3)nc2n(C)c1=O | – | inactive
COCCNC(=O)[C@H](C)[C@H]1C[C@]1(C)[C@H](NC(=O)OCc1ccccc1)c1ccccc1 | – | 3.16 µM (active)
CSc1nc(Cl)cc(N(CCO)CCO)n1 | – | inactive
COc1cccc(CSc2nnc(C(F)(F)F)n2Cc2ccc(F)cc2)c1 | – | 28.2 µM (active)
COc1ccc(-c2cc(C(F)(F)F)n3nc(C(=O)N4CCCCC4)cc3n2)cc1 | – | 14.1 µM (active)
CCCCN=C1N/C(=C\c2ccco2)C(=O)N1c1ccccc1 | – | inactive
C[N+](C)(C)/N=C\c1ccc(O)c(O)c1 | -21.1% [at 11.4 µM] (inactive) | –
COc1ccc(NC(=O)CSc2nnc(C3CC3)n2-c2ccccc2)cc1 | – | 3.16 µM (active)
O=S(=O)(O)[C@@H](c1ccccc1)[C@@H](O)c1ccccc1 | -6.22% [at 11.4 µM] (inactive) | –
CC(=O)N=c1sccn1CC(=O)c1ccc([N+](=O)[O-])cc1 | – | 4.47 µM (active)
COc1ccc(OC[C@@H](CO)OC)cc1 | -12.9% [at 11.4 µM] (inactive) | –
COCC(=O)N(C)c1nnc(-c2ccc([N+](=O)[O-])cc2)s1 | -5.26% [at 2.29 µM] (inactive) | –
CC1Cc2ccccc2N1C(=O)C1CCCCN1S(=O)(=O)c1ccccc1 (configuration not stated) | – | 7.94 µM (active)
COCCNC(=O)c1cn(Cc2c(F)cccc2Cl)nn1 | – | inactive
Cc1ccc(-c2c(C#N)c(N)n(-c3ccccc3)c(=O)c2C#N)cc1 | -3.64% [at 2.29 µM] (inactive) | –
COC(=O)[C@@]1(Cc2ccc(OC)cc2)[C@@H]2[C@@H](CC(=O)[C@H]2CC(=O)C(=O)N(C)C)CN1C(=O)c1ccccc1 | – | 1 µM (active)
CCOC(=O)Nc1ccc2c(c1)OCO2 | – | 14.1 µM (active)
O=C(O)CCN1C(=S)CSC1=S | -22% [at 11.4 µM] (inactive) | –

Compound | activity, negative = inhibition | AC50
COC(=O)CSc1ccc2nnc(-c3ccc(F)cc3)n2n1 | – | inactive
CC(C)(C)Cn1nc(-c2ccc(Cl)cc2)c2c(N)ncnc21 | – | inactive
O=C(NNC(=O)C1CCCCC1)c1cnccn1 | -0.435% [at 2.29 µM] (inactive) | –
CCOC(=O)c1ccc(-c2ccc(/C=C(\C#N)C(=O)NCC3CCCO3)o2)cc1 (configuration not stated) | – | 20 µM (active)
CNc1nc(-c2cccc(NS(C)(=O)=O)c2)nc2ccccc12 | – | 10 µM (active)
COc1ccccc1CNS(=O)(=O)c1ccc2[nH]cc(C(=O)O)c(=O)c2c1 | – | inactive
COC(=O)C/C=C\[C@@H](C)[C@@H](/C=N\OC[C@@H](O)COCc1ccco1)OC | -28.9% [at 11.4 µM] (inactive) | –
Cn1c(=O)n(C)c2cc(S(=O)(=O)O)ccc21 | – | inactive
C#CCn1c(S(=O)(=O)Cc2ccc(OC)cc2)nc(-c2ccccc2)c1-c1ccccc1 | – | 6.31 µM (active)
CCn1c(COc2ccc(C)cc2)nnc1SCc1ccc(C#N)cc1 | – | 2 µM (active)
CCOc1c2ccc(C(=O)NCc3ccc(OC(F)(F)F)cc3)cc2nn1C | 16.7% [at 2.29 µM] (inactive) | –
CCCC[C@@H]1C[C@H]1C(NC(=O)c1ccc(C(F)(F)F)cc1)c1ccc(C(=O)OC)cc1 (some centres not stated) | – | 5.01 µM (active)
Cc1cccc(CNc2cc(-c3ccccc3Cl)ncn2)c1 | – | 15.8 µM (active)
O=C1[C@H]2[C@H]3[C@H](O)[C@H](O)C/C(=N/OC[C@@H](O)COCc4ccco4)[C@@H]3CC[C@@H]2C(=O)N1Cc1ccccc1 | – | 3.16 µM (active)
O=C(/C=C/c1ccc2ccccc2c1)c1ccoc1 | – | inactive
Cc1nnc(SCC(=O)Nc2nccs2)[nH]c1=O | – | inactive
O=C(C1CCN(S(=O)(=O)c2cccc3nsnc23)CC1)N1CCN(c2ccccc2F)CC1 | – | inactive
CCN1CCN(c2cc(=O)n(-c3cc(Cl)ccc3C)c(=O)[nH]2)CC1 | – | inactive
Cc1cccc(C(=O)NC(=S)N2CCN(C)CC2)c1 | – | inactive
CCOC(=O)C1=NOC(CNC(=O)C2=NOC(CNC(=O)c3c(-c4ccccc4Cl)noc3C)C2)C1 (configuration not stated) | – | 12.6 µM (active)
Cc1ccc(S(=O)(=O)c2nc(S(=O)(=O)c3ccc(C)cc3)c(NCc3ccco3)s2)cc1 | – | 3.55 µM (active)
c1ccc(C2CCC(N3CCC(N4CCCCC4)CC3)CC2)cc1 (configuration not stated) | -4.19% [at 2.29 µM] (inactive) | –
